Among the data in the supplement of paper PMC11172423 are growth values, retold here.

For one assay, the system named is Madurella mycetomatis MM55. Put plainly: growth relative to untreated control; higher = less inhibition, active = 20 or less. Conditions: 25 µM. An outline of the steps: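 In 96-well plates, suspended hyphal fragments of M. mycetomatis MM55 or F. senegalensis CBS197.79 were exposed to compound at 100 or 25 µM for 7 days at 37 °C. The suspension medium was colourless RPMI 1640 with L-glutamine and MOPS, adjusted to 68–72% transmission at 660 nm. Viability was measured with MTS (2 h, 490 nm) or resazurin (600 nm). Growth means metabolic activity compared with the untreated growth control after blank correction of both with medium plus dye.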
Turning to `CC(C)CN(C[C@@H](O)[C@H](Cc1ccccc1)NC(=O)O[C@H]1CO[C@H]2OCC[C@H]21)S(=O)(=O)c1ccc(N)cc1`, the growth was 130% (inactive). Same read-out and setting: then `CCOc1ccccc1NC(=O)Cn1c(=O)n(Cc2ccccc2)c(=O)c2c(C)c(C(=O)N(C)C)sc21`, with 104% (inactive); and `C[C@H](CS)C(=O)N1CCC[C@H]1C(=O)O`, with 77.5% (inactive). Same read-out and setting: then `COc1ccc(-c2nc3c(NCc4ccccc4)nccc3[nH]2)c(OC)c1`, with 6.23% (active); and `COc1ccc(CCNc2nccc(-c3cc(Cl)cc(C(F)(F)F)c3)n2)cc1`, with 110% (inactive); and `CC(C)(C)Nc1ncc2nc(Nc3cccc(C(F)(F)F)c3)n(CC3CCNCC3)c2n1`, with 107% (inactive).

Consider `CCOC(=O)NCCOc1cnn(Cc2ccccc2)c(=O)c1`, for which the growth was 100% (inactive). As for `CCOc1ccc(-c2ccnc(Nc3cncc(OC)c3)n2)cc1C#N`, the growth is 88.5% (inactive). On the same count and under the same terms, then `O=C(c1ccc(Nc2nccc(-c3ccc(C(F)(F)F)c(Cl)c3)n2)cc1)N1CC(O)C1`, with 103% (inactive); and `C[C@H]1c2cccc(O)c2C(=O)C2=C(O)[C@]3(O)C(O)=C(C(N)=O)C(=O)[C@@H](N(C)C)[C@@H]3[C@@H](O)[C@@H]21`, with 63.1% (inactive).

Staying with this assay, now noted: 100 µM.
As for `CNC(=O)c1cc(-c2n[nH]c3ccc(-c4nc(C5CCCN5)n[nH]4)cc23)ccc1F` (stereo unspecified), the growth is 71.5% (inactive). The same measure, in the same setting: for `CO[C@H]1C[C@@H]2CC[C@@H](C)[C@@](O)(O2)C(=O)C(=O)N2CCCC[C@H]2C(=O)O[C@H]([C@H](C)C[C@@H]2CC[C@@H](O)[C@H](OC)C2)CC(=O)[C@H](C)/C=C(\C)[C@@H](O)[C@@H](OC)C(=O)[C@H](C)C[C@H](C)/C=C/C=C/C=C/1C` the value was 69.3% (inactive); for `CC(C)Nc1ncc2nc(Nc3cc(Cl)cc(C(F)(F)F)c3)n(C3CCNCC3)c2n1`, 4.67% (active); for `OCCN1CCc2nc(NCc3ccc(F)cc3F)nc(NC34CC(C3)C4)c2CC1`, 5.18% (active).

On to `Cc1c2c(n3c(nc4ccccc43)c1C#N)N(CCN(C)C)CC2`, for which the growth was 43.7% (inactive). The same measure, in the same setting: then `Oc1nc2ccccc2n1C1CCN(CCCC(c2ccc(F)cc2)c2ccc(F)cc2)CC1`, with 64.9% (inactive); and `CO[C@H]1C[C@H](O[C@@H]2/C(C)=C/C[C@@H]3C[C@@H](C[C@]4(CC[C@H](C)[C@@H](C5CCCCC5)O4)O3)OC(=O)[C@@H]3C=C(C)/C(=N/O)[C@H]4OC/C(=C\C=C\[C@@H]2C)[C@]43O)O[C@@H](C)[C@@H]1O`, with 111% (inactive); and `COC(=O)N[C@H](C(=O)N[C@@H](Cc1ccccc1)[C@@H](O)CN(Cc1ccc(-c2ccccn2)cc1)NC(=O)[C@@H](NC(=O)OC)C(C)(C)C)C(C)(C)C`, with 105% (inactive). In the case of `O[C@@H](c1cc(C(F)(F)F)nc2c(C(F)(F)F)cccc12)[C@H]1CCCCN1`, the growth is 4.2% (active). Take `CCCCN(CCCC)CC(O)c1cc(Cl)cc2c1-c1ccc(Cl)cc1/C2=C/c1ccc(Cl)cc1` (stereo unspecified): the growth was 87.9% (inactive). The same measure, in the same setting: for `CN(C)CCCN1c2ccccc2Sc2ccc(Cl)cc21` the value was 3.82% (active); for `CC(=O)Nc1ccc(NC(=O)c2cc(-c3ccc(C)cc3O)n[nH]2)cc1`, 82.5% (inactive). Consider `c1cc(N2CCC(CN3CCOCC3)CC2)c2sccc2n1`, for which the growth was 31.4% (inactive).

For `CS(=O)(=O)NC1CCN(C(=O)c2ccc(Nc3nccc(-c4cc(Cl)cc(C(F)(F)F)c4)n3)cc2)C1` (stereo unspecified), the growth was 95.4% (inactive). On the same count and under the same terms, for `CCN(CC)C(=O)/C(C#N)=C/c1cc(O)c(O)c([N+](=O)[O-])c1` the value was 91.8% (inactive); for `c1ccc(Nc2cc(Nc3cc(-c4ccccc4)[nH]n3)nc3ccnn23)cc1`, 10.5% (active). Still for that read-out and setting: for `CS(=O)(=O)N1CCC(NC(=O)c2cc3ccc(C(F)(F)F)cc3[nH]2)CC1` the value was 109% (inactive).

On to `CCC(CC)COC(=O)[C@H](C)NP(=O)(OC[C@H]1O[C@@](C#N)(c2ccc3c(N)ncnn23)[C@H](O)[C@@H]1O)Oc1ccccc1` (stereo partly specified), for which the growth is 85.7% (inactive). For the compound `Clc1ccc2ncc(-c3cccc(NC4CCNC4)n3)n2c1` (stereo unspecified), the growth is 56.6% (inactive). On the same count and under the same terms, for `CCCCc1nc(Cl)c(CO)n1Cc1ccc(-c2ccccc2-c2nn[nH]n2)cc1` the value was 88.8% (inactive); for `Cc1ccc(-c2cc(C(F)(F)F)nn2-c2ccc(S(N)(=O)=O)cc2)cc1`, 6.13% (active); for `COc1ccc2c(O[C@@H]3C[C@H]4C(=O)N[C@]5(C(=O)NS(=O)(=O)C6CC6)C[C@H]5/C=C\CCCCN(C)C(=O)[C@@H]4C3)cc(-c3nc(C(C)C)cs3)nc2c1C`, 74.8% (inactive). On the same count and under the same terms, for `CN(C)CCCN1C(=O)c2[nH]nc(-c3ccc(Cl)cc3O)c2C1c1ccc(Cl)cc1` (stereo unspecified) the value was 6.84% (active); for `Cc1cc(C)c2cc(C(=O)N[C@@H](C)c3ccccc3)[nH]c2c1`, 69.4% (inactive); for `CC(C)(C)c1nn(-c2ccc(Cl)cc2)c2[nH]c(=O)c(CNCc3ccc4c(c3)OCO4)cc12`, 6.74% (active).

As to `Cc1noc(C2CN(C(=O)c3ccc(Nc4nccc(-c5ccc(Cl)cc5)n4)cc3)C2)n1`, the growth is 73.7% (inactive).

Take `CC(C)CN(C[C@@H](O)[C@H](Cc1ccccc1)NC(=O)O[C@H]1CO[C@H]2OCC[C@H]21)S(=O)(=O)c1ccc(N)cc1`: the growth is 90.5% (inactive). As for `CCOc1ccccc1NC(=O)Cn1c(=O)n(Cc2ccccc2)c(=O)c2c(C)c(C(=O)N(C)C)sc21`, the growth is 109% (inactive). Still for that read-out and setting: then `C[C@H](CS)C(=O)N1CCC[C@H]1C(=O)O`, with 95.8% (inactive); and `COc1ccc(-c2nc3c(NCc4ccccc4)nccc3[nH]2)c(OC)c1`, with 7.79% (active); and `COc1ccc(CCNc2nccc(-c3cc(Cl)cc(C(F)(F)F)c3)n2)cc1`, with 116% (inactive).

As for `CC(C)(C)Nc1ncc2nc(Nc3cccc(C(F)(F)F)c3)n(CC3CCNCC3)c2n1`, the growth was 69.3% (inactive). On the same count and under the same terms, for `CCOC(=O)NCCOc1cnn(Cc2ccccc2)c(=O)c1` the value was 97.3% (inactive); for `CCOc1ccc(-c2ccnc(Nc3cncc(OC)c3)n2)cc1C#N`, 68.7% (inactive).

`O=C(c1ccc(Nc2nccc(-c3ccc(C(F)(F)F)c(Cl)c3)n2)cc1)N1CC(O)C1`: the growth was 131% (inactive). Same read-out and setting: for `C[C@H]1c2cccc(O)c2C(=O)C2=C(O)[C@]3(O)C(O)=C(C(N)=O)C(=O)[C@@H](N(C)C)[C@@H]3[C@@H](O)[C@@H]21` the value was 91.7% (inactive).
